# From PMC7862700, “An all-to-all approach to the identification of sequence-specific readers for epigenetic DNA modifications on cytosine”
# Tests used:
# Experiment in all cases: DAPPL (digital affinity profiling via proximity ligation, sequencing); 10 mM Tris-HCl pH 7.5, 50 mM NaCl, 1 mM DTT, 4% glycerol, room temperature, 30 min; GST-TFs on glutathione beads, 16-mer random dsDNA library, 0.1% formaldehyde crosslink after washing; high values mean tight binding
# FEV = biological target: T1, FEV (Homo sapiens, UniProt Q99581 1-238); details: protein: recombinant; tags: N-terminal GST; dsDNA, one strand shown
# T1 sequence: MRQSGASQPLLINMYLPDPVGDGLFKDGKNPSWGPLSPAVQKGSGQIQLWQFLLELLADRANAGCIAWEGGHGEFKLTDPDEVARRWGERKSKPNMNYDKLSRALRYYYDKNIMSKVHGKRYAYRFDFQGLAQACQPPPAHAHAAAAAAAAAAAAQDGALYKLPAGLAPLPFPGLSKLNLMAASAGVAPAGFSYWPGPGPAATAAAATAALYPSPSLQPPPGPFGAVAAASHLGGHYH
# Outline: (§1)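 Pools were built from human transcription factors expressed in yeast as GST fusions, captured on glutathione beads and DNA-barcoded, along with a tag-only sample. Incubation with 200 nmole of a 16-mer random double-stranded DNA library lasted 30 min at room temperature in Tris/NaCl/DTT/glycerol buffer, and was followed by washing, 0.1% formaldehyde crosslinking, proximity ligation, PCR amplification and Illumina NextSeq500 sequencing. Binding signal is the quotient of each hexamer's read frequency for a factor and its frequency for the tag-only sample.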
# ETV5 = ETV5 (Homo sapiens, UniProt P41161 1-510); details: protein: recombinant; tags: N-terminal GST; dsDNA, one strand shown
# Outline: as §1
# HSF1 = HSF1 (Homo sapiens, UniProt Q00613 1-529); details: protein: recombinant; tags: N-terminal GST; chain copies: 3; dsDNA, one strand shown
# Outline: as §1
# SPIC = biological target: T2, SPIC (Homo sapiens, UniProt Q8N5J4 1-248); details: protein: recombinant; tags: N-terminal GST; dsDNA, one strand shown
# T2 sequence: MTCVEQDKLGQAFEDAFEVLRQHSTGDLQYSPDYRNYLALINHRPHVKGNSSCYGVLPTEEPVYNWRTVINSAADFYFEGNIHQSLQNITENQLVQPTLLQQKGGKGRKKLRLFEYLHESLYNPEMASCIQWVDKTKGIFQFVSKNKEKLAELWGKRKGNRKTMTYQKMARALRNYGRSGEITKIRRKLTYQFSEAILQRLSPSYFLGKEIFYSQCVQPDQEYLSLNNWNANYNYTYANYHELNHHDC
# Outline: as §1
# ELF4 = ELF4 (Homo sapiens, UniProt Q99607 1-663); details: protein: recombinant; tags: N-terminal GST; dsDNA, one strand shown
# Outline: as §1
# ELK4 = biological target: T3, ELK4 (Homo sapiens, UniProt P28324-2 1-405); details: protein: recombinant; tags: N-terminal GST; dsDNA, one strand shown
# T3 sequence: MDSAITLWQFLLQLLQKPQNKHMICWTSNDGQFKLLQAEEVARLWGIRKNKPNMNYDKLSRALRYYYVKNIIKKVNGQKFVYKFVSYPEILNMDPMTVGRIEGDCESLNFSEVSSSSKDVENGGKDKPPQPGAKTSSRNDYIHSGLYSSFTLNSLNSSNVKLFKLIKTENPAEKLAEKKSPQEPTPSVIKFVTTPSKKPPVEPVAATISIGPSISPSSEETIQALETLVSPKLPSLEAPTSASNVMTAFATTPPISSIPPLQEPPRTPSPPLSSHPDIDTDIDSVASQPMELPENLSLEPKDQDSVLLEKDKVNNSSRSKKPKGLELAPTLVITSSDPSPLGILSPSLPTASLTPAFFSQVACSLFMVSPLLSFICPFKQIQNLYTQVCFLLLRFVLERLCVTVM
# Outline: as §1
# ETV2 = biological target: T4, ETV2 (Homo sapiens, UniProt O00321 1-342); details: protein: recombinant; tags: N-terminal GST; dsDNA, one strand shown
# T4 sequence: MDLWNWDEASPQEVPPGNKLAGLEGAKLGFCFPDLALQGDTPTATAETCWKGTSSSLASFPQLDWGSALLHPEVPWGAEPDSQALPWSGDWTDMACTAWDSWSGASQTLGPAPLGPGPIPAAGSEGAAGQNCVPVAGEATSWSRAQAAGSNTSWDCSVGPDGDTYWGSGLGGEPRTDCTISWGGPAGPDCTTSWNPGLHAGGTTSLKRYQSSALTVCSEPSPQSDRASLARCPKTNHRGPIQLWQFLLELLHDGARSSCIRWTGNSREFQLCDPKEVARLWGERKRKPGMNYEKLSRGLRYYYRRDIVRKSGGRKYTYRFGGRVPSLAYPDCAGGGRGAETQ
# Outline: as §1
# ELF3 = biological target: T5, ELF3 (Homo sapiens, UniProt P78545 1-371); details: protein: recombinant; tags: N-terminal GST; dsDNA, one strand shown
# T5 sequence: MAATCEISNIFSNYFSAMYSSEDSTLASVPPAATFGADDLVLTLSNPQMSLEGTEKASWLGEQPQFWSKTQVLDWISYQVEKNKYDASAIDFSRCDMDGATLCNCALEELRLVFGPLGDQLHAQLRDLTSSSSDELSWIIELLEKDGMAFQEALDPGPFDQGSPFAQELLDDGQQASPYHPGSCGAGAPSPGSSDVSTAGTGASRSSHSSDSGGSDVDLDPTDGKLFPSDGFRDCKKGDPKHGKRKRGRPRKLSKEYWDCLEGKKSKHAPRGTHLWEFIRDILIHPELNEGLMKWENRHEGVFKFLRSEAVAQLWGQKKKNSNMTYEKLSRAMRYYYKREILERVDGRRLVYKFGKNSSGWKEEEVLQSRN
# Outline: as §1
# CRX = CRX (Homo sapiens, UniProt O43186 1-299); details: protein: recombinant; tags: N-terminal GST; dsDNA, one strand shown
# Outline: as §1
# ETV1 = ETV1 (Homo sapiens, UniProt P50549 1-477); details: protein: recombinant; tags: N-terminal GST; dsDNA, one strand shown
# Outline: as §1
# Chain of HSF1 (Q00613 whole entry): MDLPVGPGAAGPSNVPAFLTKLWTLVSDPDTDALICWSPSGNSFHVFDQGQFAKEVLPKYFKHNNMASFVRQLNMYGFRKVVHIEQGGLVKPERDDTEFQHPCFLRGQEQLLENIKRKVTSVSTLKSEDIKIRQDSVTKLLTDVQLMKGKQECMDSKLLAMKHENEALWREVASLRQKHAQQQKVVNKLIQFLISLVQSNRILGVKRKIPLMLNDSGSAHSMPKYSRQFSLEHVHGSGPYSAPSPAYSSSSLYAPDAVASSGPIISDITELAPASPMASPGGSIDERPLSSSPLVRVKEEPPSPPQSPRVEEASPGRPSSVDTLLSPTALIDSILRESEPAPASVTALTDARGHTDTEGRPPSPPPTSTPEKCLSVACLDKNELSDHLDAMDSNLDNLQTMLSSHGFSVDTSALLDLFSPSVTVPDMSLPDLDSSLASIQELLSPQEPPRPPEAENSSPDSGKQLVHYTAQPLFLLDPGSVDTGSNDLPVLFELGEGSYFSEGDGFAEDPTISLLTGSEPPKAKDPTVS
# Chain of ELF4 (Q99607 whole entry): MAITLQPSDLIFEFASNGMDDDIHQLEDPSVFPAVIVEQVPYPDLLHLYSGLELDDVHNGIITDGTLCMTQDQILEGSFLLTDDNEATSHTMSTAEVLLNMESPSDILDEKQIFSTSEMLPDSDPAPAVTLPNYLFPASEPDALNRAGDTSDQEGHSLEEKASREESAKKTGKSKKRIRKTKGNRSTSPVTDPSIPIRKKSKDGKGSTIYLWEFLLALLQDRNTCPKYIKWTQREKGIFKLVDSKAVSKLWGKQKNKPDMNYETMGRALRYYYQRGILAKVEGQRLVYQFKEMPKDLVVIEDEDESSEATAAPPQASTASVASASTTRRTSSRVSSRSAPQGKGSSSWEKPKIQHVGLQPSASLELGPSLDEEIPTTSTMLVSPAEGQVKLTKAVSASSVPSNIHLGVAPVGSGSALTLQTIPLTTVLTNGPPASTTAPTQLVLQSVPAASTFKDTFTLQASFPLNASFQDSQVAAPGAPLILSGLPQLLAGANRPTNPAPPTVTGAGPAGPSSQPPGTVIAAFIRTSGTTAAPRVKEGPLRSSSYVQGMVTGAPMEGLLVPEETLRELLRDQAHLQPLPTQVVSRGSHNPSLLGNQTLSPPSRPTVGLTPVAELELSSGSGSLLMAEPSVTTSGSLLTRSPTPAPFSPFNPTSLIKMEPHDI
# Chain of CRX (O43186 whole entry): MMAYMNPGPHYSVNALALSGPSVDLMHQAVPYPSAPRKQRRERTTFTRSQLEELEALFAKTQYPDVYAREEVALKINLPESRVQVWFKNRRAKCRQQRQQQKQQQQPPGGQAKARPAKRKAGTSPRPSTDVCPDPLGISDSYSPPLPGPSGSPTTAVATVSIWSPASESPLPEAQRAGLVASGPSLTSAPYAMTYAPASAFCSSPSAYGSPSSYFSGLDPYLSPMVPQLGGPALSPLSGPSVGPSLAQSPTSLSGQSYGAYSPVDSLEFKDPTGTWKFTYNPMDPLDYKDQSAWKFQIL
# Chain of ETV1 (P50549 whole entry): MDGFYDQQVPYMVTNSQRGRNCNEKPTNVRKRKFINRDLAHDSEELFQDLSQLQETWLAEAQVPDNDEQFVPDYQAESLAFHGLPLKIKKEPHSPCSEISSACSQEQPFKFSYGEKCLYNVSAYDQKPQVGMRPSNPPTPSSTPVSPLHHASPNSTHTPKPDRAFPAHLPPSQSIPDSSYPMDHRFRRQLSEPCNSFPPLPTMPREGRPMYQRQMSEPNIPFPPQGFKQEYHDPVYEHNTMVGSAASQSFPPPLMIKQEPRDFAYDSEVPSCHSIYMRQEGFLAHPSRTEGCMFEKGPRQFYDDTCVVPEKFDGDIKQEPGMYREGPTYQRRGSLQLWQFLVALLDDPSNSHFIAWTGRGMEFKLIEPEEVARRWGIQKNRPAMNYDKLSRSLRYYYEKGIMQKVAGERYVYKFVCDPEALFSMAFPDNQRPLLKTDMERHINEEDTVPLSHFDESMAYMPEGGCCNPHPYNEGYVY
# Chain of ETV5 (P41161 whole entry): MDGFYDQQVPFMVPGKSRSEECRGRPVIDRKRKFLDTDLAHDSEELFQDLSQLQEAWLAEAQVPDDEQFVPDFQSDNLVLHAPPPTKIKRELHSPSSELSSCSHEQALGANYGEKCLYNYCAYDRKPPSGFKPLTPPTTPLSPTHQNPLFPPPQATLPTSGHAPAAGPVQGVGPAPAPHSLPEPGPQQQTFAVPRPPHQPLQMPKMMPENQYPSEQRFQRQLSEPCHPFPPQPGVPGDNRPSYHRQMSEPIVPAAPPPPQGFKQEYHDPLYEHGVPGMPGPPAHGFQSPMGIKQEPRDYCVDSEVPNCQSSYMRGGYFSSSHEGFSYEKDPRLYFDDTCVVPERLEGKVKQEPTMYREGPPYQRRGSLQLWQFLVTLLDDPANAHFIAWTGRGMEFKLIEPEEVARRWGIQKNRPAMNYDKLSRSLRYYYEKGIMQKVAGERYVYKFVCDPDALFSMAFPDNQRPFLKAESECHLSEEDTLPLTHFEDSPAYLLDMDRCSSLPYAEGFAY
sequence,measurement,setting,value
TCTGTT,binding signal,FEV,"1.29 fold enrichment (6-mer frequency, TF over GST control)"
same,binding signal,ETV5,"1.27 fold enrichment (6-mer frequency, TF over GST control)"
same,binding signal,HSF1,"1.43 fold enrichment (6-mer frequency, TF over GST control)"
same,binding signal,SPIC,"1.31 fold enrichment (6-mer frequency, TF over GST control)"
same,binding signal,ELF4,"1.39 fold enrichment (6-mer frequency, TF over GST control)"
same,binding signal,ELK4,"1.25 fold enrichment (6-mer frequency, TF over GST control)"
same,binding signal,ETV2,"1.3 fold enrichment (6-mer frequency, TF over GST control)"
same,binding signal,ELF3,"1.53 fold enrichment (6-mer frequency, TF over GST control)"
same,binding signal,CRX,"1.27 fold enrichment (6-mer frequency, TF over GST control)"
same,binding signal,ETV1,"1.41 fold enrichment (6-mer frequency, TF over GST control)"
